Measurements reported in PubChem BioAssay AID624330 (Southern Research Specialized Biocontainment Screening …, 2012).
Out of some 340,000 compounds screened, about 2,100 (0.62%) were called active.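 How the source made its calls: active means first-screen hits whose inhibition reached a set limit at any dose in the follow-up dose series; inconclusive means inhibition above the set first-screen limit but never retested; inactive means the rest.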 These entries were drawn from the full list. Potency and affinity values are given separately.

What follows are compounds tested against Rac GTPase-activating protein 1 (Homo sapiens) (UniProt Q9H0H5) (assay: MgcRacGAP GTPase-activating activity inhibitors, confirmation, biochemical, ADP Hunter fluorescence, primary and confirmatory (AID 624330;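 further: fluorescence reports GDP produced by GAP-driven GTP hydrolysis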)). Settings: MgcRacGAP-stimulated Rac1 GTP hydrolysis, at 30 µM, hits give high values, GST-tagged Rac1 F28L mutant substrate.
Rac GTPase-activating protein 1 (Homo sapiens), sequence (Q9H0H5 whole entry, looked up): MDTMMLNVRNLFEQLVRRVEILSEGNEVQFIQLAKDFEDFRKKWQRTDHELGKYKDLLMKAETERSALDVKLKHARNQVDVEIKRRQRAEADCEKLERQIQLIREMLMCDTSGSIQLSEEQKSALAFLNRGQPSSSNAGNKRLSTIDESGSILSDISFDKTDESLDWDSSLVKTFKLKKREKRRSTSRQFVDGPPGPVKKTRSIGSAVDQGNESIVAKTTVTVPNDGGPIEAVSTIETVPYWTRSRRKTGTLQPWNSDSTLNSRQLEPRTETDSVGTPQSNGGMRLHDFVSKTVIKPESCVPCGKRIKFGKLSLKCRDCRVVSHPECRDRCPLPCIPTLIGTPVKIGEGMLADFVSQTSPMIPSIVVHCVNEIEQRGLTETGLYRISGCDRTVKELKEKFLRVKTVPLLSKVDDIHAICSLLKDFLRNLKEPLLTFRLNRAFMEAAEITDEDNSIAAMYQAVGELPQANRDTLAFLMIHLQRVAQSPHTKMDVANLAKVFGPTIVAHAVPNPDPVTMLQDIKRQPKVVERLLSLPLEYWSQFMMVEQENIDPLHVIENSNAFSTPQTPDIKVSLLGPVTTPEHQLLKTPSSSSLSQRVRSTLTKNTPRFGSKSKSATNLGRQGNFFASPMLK

inhibition, inactive:
O=C(Nc1ccncc1)C1CC(=O)N(c2ccccc2)C1 (stereo not drawn) 0.29%
CCN1C(=O)[C@H]2[C@@H](c3ccc(Cl)cc3)N3C(=O)CN(Cc4ccccc4)C(=O)[C@@]3(C)[C@H]2C1=O 5.83%
N#CCCNc1ccc(OCCC#N)cc1 11.4%
CCOc1ccc(NCCC#N)cc1 30.3%
CCC(=O)Nc1cccc(C(=O)/C=C/c2cc(Br)ccc2OC)c1 7.87%
CCC(CO)N=C1CC(C)(C)CC(=O)/C1=C(/O)CCCN1C(=O)c2ccccc2C1=O (stereo not drawn) 0.34%
COc1cc2nc(N3CCN(c4cc(C)ccc4C)CC3)nc(N)c2cc1OC 4.78%
COc1cc2nc(N3CCN(C(=O)c4ccco4)CC3)nc(N)c2cc1OC 17.7%
COC(=O)[C@H](CC(C)C)NC(=O)NCCCc1ccccc1 3.77%
O=C(CCNS(=O)(=O)c1cccc2nsnc12)NCCC1=CCCCC1 11.7%
Cc1cccc(OCC(=O)Nc2ccc3c(C)cc(=O)oc3c2)c1 -2.83%
Nc1nc(N2CCN(c3ccc(F)cc3)CC2)n[nH]1 12.1%
Cc1nn(-c2cc(N3CCCCC3)ccc2N)c(=O)c2ccccc12 12.5%
CC(=O)N1CCN(c2ccc([N+](=O)[O-])cc2)CC1 5.88%
N#Cc1ccc(N2CCN(c3ccc(F)cc3)CC2)cc1 7.18%
Nc1ccc(N2CCCCC2)cc1N1CCCCC1 10.4%
CC(=O)Nc1ccc(N2CCN(C(C)=O)CC2)cc1 8.62%
CN1CCN(c2ccc(C(=O)c3ccc(F)cc3)cc2)CC1 12.6%
CN1CCN(S(=O)(=O)c2ccc(N)cc2)CC1 -0.77%
OCC1CCCN(C(=S)NCCc2ccccc2)C1 (stereo not drawn) 2.94%
O=C(Cn1cnc2c(nnn2Cc2ccc(Cl)cc2)c1=O)NC1CCCC1 7.49%
COc1cc(SC)ccc1C(=O)OCC(=O)NCCC1=CCCCC1 -5.82%
C=CCn1c(SC(C)C(=O)NC2CC2)nnc1-c1ccoc1C (stereo not drawn) 4.4%
CCOc1cccc(C(=O)NNC(=O)C2C3C=CC(C3)C2C(=O)O)c1 (stereo not drawn) 5.45%
CCCN1Cc2cccc(C(=O)NCCc3ccccc3)c2C1=O 5.13%
Cc1ccc(-c2nn(-c3ccccc3)cc2C(=O)Nc2ccc(C)c(S(=O)(=O)N3CCOCC3)c2)cc1 -2.39%
COc1ccc(C(CNS(=O)(=O)c2ccccc2)N2CCN(C)CC2)cc1 (stereo not drawn) 1.91%
O=C(c1cccs1)N1CCN(c2ccccc2)CC1 -0.45%
O=C(CSc1ccccc1)Nc1ccc(N2CCN(c3ccccc3)CC2)c(F)c1 5.08%
CCN1CCN(c2ccc(NC(=O)Cc3ccccc3)cc2)CC1 6.87%
CCN1CCN(c2ccc(NC(=O)c3ccc(Br)o3)cc2)CC1 8.5%
O=C(Nc1ccc(N2CCN(c3ccccc3)CC2)c(F)c1)C1CC1 5.36%
O=C(c1cccs1)N1CCN(c2ccc(F)cc2)CC1 13.3%
Cc1ccccc1C(=O)Nc1cc(NC(=O)c2ccccc2C)cc(C(=O)O)c1 10.1%
O=S(=O)(c1ccc(F)cc1)c1nc(-c2ccccc2)oc1N1CCOCC1 9.44%
CC(=O)c1cccc(NC(=O)Cn2cnc(S(=O)(=O)N3CCCCC3)c2)c1 2.19%
CCS(=O)(=O)N1Cc2ccccc2CC1C(=O)N(C)Cc1ccc(OC)cc1OC (stereo not drawn) 5.19%
CCOc1cccc(-c2c(C(=O)N/N=C/c3ccc(C)s3)nnn2-c2nonc2N)c1 0.29%
COc1ccc(C2SCCN2S(=O)(=O)c2ccc(F)cc2)cc1OC (stereo not drawn) 6.1%
O=C(NCCCN1CCCC1=O)c1cccc(S(=O)(=O)N2CCN(c3ccc(F)cc3)CC2)c1 1.69%
CCOc1ccc(NCc2cc3cc(OC)ccc3[nH]c2=O)cc1 15.8%
COc1cccc(CNc2cnc3ccccc3c2)c1O 1.26%
COc1ccc(NC(=O)CSc2nc3ccccc3cc2Cc2ccccc2)cc1 3.45%
COc1ccc(C(=O)NCc2cc(C)nc3ccccc23)cc1 -16.4%
COc1ccc(Nc2c3ccccc3nc3ccccc23)cc1 17.9%
COc1ccc2[nH]c(=O)c(CNc3ccccc3)cc2c1 9.73%
COc1ccc(-c2cccc([C@H]3[C@@H]4C=CCC[C@@]4(C)C(=O)N3Cc3ccccc3)c2)cc1 12.4%
Cc1cccc(C(=O)Nc2cc(NC(=O)c3cccs3)ccc2C)c1 5.54%
CCOc1ccccc1CN1CCN(C2CCSCC2)CC1CCO (stereo not drawn) 7.4%
CN(CC(=O)Nc1ccc(SC(F)F)cc1)C1CCCCC1 9.96%
Nc1ccc2nc(-c3cccc(-c4nc5ccc(N)cc5[nH]4)n3)[nH]c2c1 16.5%
Nc1ccc2cn[nH]c2c1 2.65%
COc1ccc(-c2cc(CCCC(=O)NCCc3ccc(OC)cc3OC)no2)cc1 -0.07%
Cc1sc2nc(CN3CCOCC3)nc(N3CCC(C(N)=O)CC3)c2c1C -3.61%
Cc1sc2nc(CN3CCOCC3)nc(Cl)c2c1C 5.87%
CCC(=O)Nc1cccc(NC(=O)CSc2nc3c(c(=O)n(C)c(=O)n3C)n2C)c1 7.76%
O=C(COc1ccc2ccc(=O)oc2c1)N1CCc2ccccc21 -9.6%
CC(N=c1ccccn1C(=O)Nc1cccc(C(F)(F)F)c1)c1ccco1 (stereo not drawn) 2.17%
CCN(CC(=O)NC(=O)NCc1ccccc1)Cc1ccccc1 3.08%
O=C(CN1CCCCC1)NN(Cc1ccccc1)c1ccccc1 10.1%
CC(C)(O)C(=O)NN(Cc1ccccc1)c1ccccc1 4.09%
CN1CCN(CC(=O)NN(Cc2ccccc2)c2ccccc2)CC1 31.6%
CCCc1cc(=O)[nH]c(SCC(=O)c2cc(C)n(CC3CCCO3)c2C)n1 (stereo not drawn) 4.29%
Cc1ccc(S(=O)(=O)NC(C)C(=O)N2CCOCCOCCOCCOCC2)cc1 (stereo not drawn) 9.08%
CCc1ccc(NC(=O)C2CCN(S(=O)(=O)c3ccc4c(c3)NC(=O)CO4)CC2)cc1 -14%
COc1cc(/C=C2\C(=O)ON=C2c2ccccc2)cc(OC)c1OC 15%
COc1cc(/C=C(/C(=O)O)c2ccc(-c3ccccc3)cc2)cc(OC)c1OC 7.82%
Cn1c(=O)cc(-c2ccccc2)c2ccccc21 5.87%
Cn1c(-c2ccccc2)cc(=O)c2ccccc21 12.4%
O=C1/C(=C/c2ccc([N+](=O)[O-])cc2)C=C(c2ccccc2)N1c1ccccc1 15.2%
CC(C)n1c2ccccc2c2cc([N+](=O)[O-])ccc21 10.7%
CC(=O)Nc1ccc(NC(=O)CSc2nnc(-c3cccs3)n2C)cc1 5.9%
O=C(/C=C/c1cccc([N+](=O)[O-])c1)NCc1ccccc1 2.96%
CCCCOc1cccc(/C=C(\C#N)C(=O)NC2CC2)c1 4.72%
CC(C)(C)OC(=O)C[C@@H]1C/C=C\C[C@@H](CC(=O)N[C@H](CO)Cc2ccccc2)C(=O)N2CCC[C@@H]2COC1=O 4.93%
CN(CCO)c1ncnc2c1sc1nc(N3CCOCC3)c3c(c12)CCC3 13.9%
O=C(CCl)N(c1ccccc1)c1ccccc1 5.65%
Cc1cc(C(=O)NNC(=O)C2CCCC2)c(C)o1 4.19%
Cc1cnc(NC(=O)c2cccs2)s1 0.1%
NC(=O)C[C@H](N)c1cn([C@@H](CC(N)=O)C(=O)N2CCNCC2)nn1 -0.03%
CN(CC1CCCN(CCc2ccc(Cl)cc2)C1)C(=O)C(=O)c1ccco1 (stereo not drawn) 6.85%
Cc1ccn2cc(C(=O)N3CCN(c4cnn(-c5ccccc5)c(=O)c4Cl)CC3)nc2c1 2.32%
O=C(NCc1ccccc1)NS(=O)(=O)c1ccccc1Cl 2.6%
CCCCCCCCCCCCCCCC[N+](C)(C)CCl 15.1%
CCCCCCCCCCCCCCCC[N+](C)(C)CC 18.7%
COc1ccc(CNC(=O)C(C)N(Cc2ccco2)C(=O)c2snc(C(N)=O)c2N)cc1 (stereo not drawn) -8.32%
COc1ccc(C2CC(c3ccc4ccccc4c3)=NN2C(=O)CSc2ncccn2)cc1 (stereo not drawn) 7.23%
C=CCNCC(=O)N1N=C(c2ccc3ccccc3c2)CC1c1ccc(OC)cc1 (stereo not drawn) 6.55%
CN(C)CC1CCC/C(=C\c2ccc(OC(=O)c3ccc(Cl)cc3)cc2)C1=O (stereo not drawn) 2.37%
COc1ccc(CCNC(=O)CCOc2ccc(C(C)(C)C)cc2)cc1OC 3.35%
CC(=O)Nc1nnc(S(N)(=O)=O)s1 1.42%
Cc1ccc(-c2nnc(NC(=O)c3ccco3)s2)cc1 6.39%
CC(=O)Nc1nnc(C)s1 9.89%
Cc1nnc(NC(=O)c2ccco2)s1 4.57%
CC(C)c1ccc(CNC(=O)C(=O)NCC2CCCO2)cc1 (stereo not drawn) 14.8%
Cc1cc(NS(=O)(=O)c2ccc(NC(=O)COc3ccccc3[N+](=O)[O-])cc2)no1 7.5%
CC1c2ccccc2SC(CCCN(C)C)c2ccccc21 (stereo not drawn) 5.84%
CN(C)CCC1Sc2ccccc2Oc2ccccc21 (stereo not drawn) 17.5%
